According to the supplement of paper PMC6522484:
± gives the standard deviation of the averaged measurements.

What was measured:
DLD1 [1] = test: cell viability (CellTiter-Glo) relative to plate median (fraction of plate median); higher = more viable cells; settings: 5 µM; treatment time 24 h; reporter: 7TFP
How it was run: (§1)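 Per-well firefly luciferase or CellTiterGlo luminescence, normalised to the plate median, is what is reported. It was measured in colorectal cancer cells with stable lentiviral TCF/Wnt firefly luciferase reporters after a 24 h treatment with library compounds at a final 5 µM. The mean of two independent replicates is given.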

HCT116 = test: as above; settings: 5 µM; treatment time 24 h; reporter: TCF4/Wnt
How it was run: as §1

SW480 [2] = test: as above; settings: 5 µM; treatment time 24 h; reporter: 7TFP
How it was run: as §1

DLD1 [3] = test: TCF/Wnt firefly luciferase reporter signal relative to plate median (fraction of plate median); higher = higher Wnt reporter signal; settings: 5 µM; treatment time 24 h; reporter: 7TFP
How it was run: as §1

SW480 [4] = test: as above; settings: 5 µM; treatment time 24 h; reporter: 7TFP
How it was run: as §1

Structure (SMILES) | cell viability (DLD1 [1]) | cell viability (HCT116) | cell viability (SW480 [2]) | TCF/Wnt firefly luciferase reporter signal (DLD1 [3]) | TCF/Wnt firefly luciferase reporter signal (SW480 [4])
CC(CCc1ccccc1)NC(C)C(O)c1ccc(O)cc1 (stereo not given) | 0.942 ± 0.064 | 0.904 ± 0.061 | 0.902 | 1.2 ± 0.11 | 1.12 ± 0.014
COP(=S)(OC)SCn1nnc2ccccc2c1=O | 0.983 ± 0.02 | 0.939 ± 0.049 | 0.955 ± 0.0071 | 0.991 ± 0.13 | 0.903 ± 0.14
O=[N+]([O-])O[C@H]1CO[C@H]2[C@@H]1OC[C@H]2O[N+](=O)[O-] | 1 | 1.07 ± 0.014 | 1.05 ± 0.028 | 1.02 ± 0.11 | 1.11
CC(=O)O[C@@H]1C[C@H]2C(C)(C)C(=O)C=C[C@]2(C)[C@H]2CC[C@]3(C)C(=CC(=O)O[C@H]3c3ccoc3)[C@@]21C | 0.99 ± 0.086 | 0.997 ± 0.075 | 0.963 ± 0.016 | 1.03 ± 0.1 | 0.975 ± 0.05
C[C@@H]1C(=O)O[C@H]2[C@H]1CC[C@@]1(C)C=CC(=O)[C@@]3(C)O[C@@]213 [EPOXY (4,5alpha)-4,5-DIHYDROSANTONIN] | 0.995 ± 0.064 | 1.17 ± 0.071 | 1 ± 0.023 | 0.966 ± 0.09 | 0.902 ± 0.042
N[C@H](CO)Cc1ccccc1 | 0.998 ± 0.059 | 0.982 ± 0.12 | 0.981 ± 0.0042 | 0.901 ± 0.09 | 0.761 ± 0.19
COc1ccc2c(c1OC)C(=O)O[C@@H]2[C@H]1c2cc3c(cc2CCN1C)OCO3 | 1.05 ± 0.042 | 1.1 ± 0.078 | 1.1 ± 0.035 | 1.18 ± 0.05 | 1.04 ± 0.097
COc1cccc(C2(O)CCCCC2CN(C)C)c1 (stereo not given) | 0.997 ± 0.019 | 1.03 ± 0.047 | 1 ± 0.036 | 1.09 ± 0.057 | 1.09 ± 0.021
C[C@]12CC[C@H](O)CC1=CC[C@@H]1[C@@H]2CC[C@]2(C)C(=O)CC[C@@H]12 | 1.04 | 1.15 ± 0.021 | 1.02 ± 0.021 | 1.04 ± 0.14 | 0.916 ± 0.026
NCC1(CC(=O)O)CCCCC1 | 1 ± 0.083 | 1.08 ± 0.021 | 0.981 ± 0.013 | 1.07 ± 0.057 | 1.1 ± 0.064
O=C(O)CCC1NCC2CC1CN1CCCCC21 (stereo not given) | 0.999 ± 0.044 | 1.08 ± 0.042 | 0.971 ± 0.023 | 1.27 ± 0.28 | 1.11 ± 0.078
COc1ccc(C(CN(C)C)C2(O)CCCCC2)cc1 (stereo not given) | 1.06 ± 0.014 | 0.972 ± 0.035 | 1.03 ± 0.044 | 0.924 ± 0.069 | 0.907 ± 0.029
CC[C@H]1CN2CC[C@H]1C[C@@H]2[C@@H](O)c1ccnc2ccc(OC)cc12 | 0.997 ± 0.0042 | 1.07 ± 0.05 | 1.06 ± 0.064 | 1.08 ± 0.24 | 1.06 ± 0.071
[N-]=[N+]=CC(=O)OC[C@H](N)C(=O)O | 0.717 ± 0.18 | 0.887 ± 0.092 | 1.07 ± 0.028 | 0.977 ± 0.047 | 0.989 ± 0.044
CN[C@@H]1[C@@H](O)[C@@H](O[C@@H]2[C@@H](O)[C@H](O[C@H]3O[C@H]([C@@H](C)O)[C@@H](O)[C@H](O)[C@H]3N)[C@@H](N)C[C@H]2N)OC[C@]1(C)O | 1.075 ± 0.0071 | 1.04 ± 0.035 | 1.08 ± 0.071 | 0.964 ± 0.12 | 1.08 ± 0.085
CCn1cc(C(=O)O)c(=O)c2cc3c(cc21)OCO3 | 0.96 ± 0.016 | 0.949 ± 0.031 | 0.847 ± 0.27 | 0.893 ± 0.058 | 1 ± 0.11
COc1ccc(OC)c(C(O)C(C)N)c1 (stereo not given) | 0.976 ± 0.1 | 0.974 ± 0.037 | 0.926 ± 0.029 | 0.976 ± 0.031 | 1.13 ± 0.11
CCCCCCCCCCCCCCCC[n+]1ccccc1 | 0.885 ± 0.07 | 0.797 ± 0.13 | 0.95 ± 0.028 | 0.773 ± 0.062 | 0.661 ± 0.073
CC[C@H](C)[C@H]1O[C@]2(C=C[C@@H]1C)C[C@@H]1C[C@@H](C/C=C(\C)[C@@H](O[C@H]3C[C@H](OC)[C@@H](O[C@H]4C[C@H](OC)[C@@H](O)[C@H](C)O4)[C@H](C)O3)[C@@H](C)/C=C/C=C3\CO[C@@H]4[C@H](O)C(C)=C[C@@H](C(=O)O1)[C@]34O)O2.CO[C@H]1C[C@H](O[C@H]2[C@H](C)O[C@@H](O[C@@H]3/C(C)=C/C[C@@H]4C[C@@H](C[C@]5(C=C[C@H](C)[C@@H](C(C)C)O5)O4)OC(=O)[C@@H]4C=C(C)[C@@H](O)[C@H]5OC/C(=C\C=C\[C@@H]3C)[C@]54O)C[C@@H]2OC)O[C@@H](C)[C@@H]1O | 0.893 ± 0.083 | 0.931 ± 0.0028 | 1.01 | 0.977 ± 0.089 | 0.987 ± 0.033
CCNc1nc(Cl)nc(NC(C)C)n1 | 0.981 ± 0.017 | 1.07 ± 0.064 | 0.946 ± 0.023 | 0.965 ± 0.0071 | 0.976 ± 0.0071
COc1ccc(Cc2nccc3cc(OC)c(OC)cc23)cc1OC | 1.09 ± 0.085 | 1.01 ± 0.1 | 0.994 ± 0.066 | 0.961 ± 0.052 | 1.07 ± 0.057
C=C(C)[C@H]1Cc2c(ccc3c(=O)c4c(oc23)COc2cc(OC)c(OC)cc2-4)O1 | 1.07 ± 0.12 | 1 ± 0.041 | 1.12 ± 0.2 | 1.04 ± 0.099 | 0.919 ± 0.13
COc1cc2c(cc1O)C[C@H]1c3c(cc(O)c(OC)c3-2)CCN1C | 1.02 ± 0.095 | 1.06 ± 0.086 | 1.12 ± 0.13 | 0.882 ± 0.033 | 1.01 ± 0.17
CC1(C)C2CC(=O)[C@]3(C)C(CC[C@@]4(C)[C@H](c5ccoc5)OC(=O)[C@H]5O[C@]543)[C@@]2(C)C(=O)C[C@H]1O (stereo not given in full) | 1.015 ± 0.0071 | 0.988 ± 0.018 | 1.01 ± 0.071 | 0.918 ± 0.037 | 0.965 ± 0.079
COC(C)(C)CCC[C@H](C)C/C=C/C(C)=C/C(=O)OC(C)C | 0.948 ± 0.1 | 1.02 ± 0.014 | 0.972 ± 0.083 | 0.968 ± 0.12 | 0.787 ± 0.08
O=C(O)CF | 0.951 ± 0.049 | 0.968 ± 0.059 | 1.035 ± 0.0071 | 1.05 ± 0.014 | 1.07 ± 0.042
COc1cc([C@@H]2c3cc4c(cc3[C@H](OC(C)=O)[C@H]3COC(=O)[C@H]23)OCO4)cc(OC)c1OC | 0.91 ± 0.17 | 0.567 ± 0.042 | 1.205 ± 0.0071 | 0.759 ± 0.0078 | 0.702 ± 0.02
CC(=O)O[C@H]1C[C@@H](OC(C)=O)C(C)(C)C2C[C@@H](OC(C)=O)[C@]3(C)C(CC[C@@]4(C)[C@H](c5ccoc5)C(=O)[C@H]5O[C@]543)[C@]21C (stereo not given in full) | 0.99 ± 0.014 | 1.06 ± 0.19 | 1.02 ± 0.035 | 1.2 ± 0.057 | 1.09 ± 0.078
